Source: PubChem BioAssay (NCATS)
“And” between values parts separate entries of the source, which are not always exact repeats. Equal values may be shown once. Results filed as inconclusive are left out. Entries that show only a call come without a potency. The source made the active and inactive calls. Calls follow the shape of the dose curve; as a rule, active = well fitted curve in the direction sought with a large enough effect; inconclusive = small, poorly fitted or top-dose-only effect, or another doubt; inactive = no such curve, though single readings can be large; an effect the other way counts as inactive or inconclusive.

Tests used:
[1] = qHTS of pediatric cancer cell lines to identify multiple opportunities for drug repurposing: Primary screen for MG 63 (6-TG R) cells (AID 1347105); settings: MG 63 (6-TG R) viability, CellTiter-Glo, 48 h; series mostly up to 46 µM; also: nearly all actives have a fitted effect of over 50% in size; also: potency is read from the fitted curve at half-maximal effect
Procedure, shortened: (§1)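 Phenotypic viability qHTS, 48 h compound exposure, CellTiter-Glo luminescence read-out; multi-concentration dosing so that potency and efficacy derive directly from the primary screen's curves.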

[2] = qHTS of pediatric cancer cell lines to identify multiple opportunities for drug repurposing: Primary screen for Rh30 cells (AID 1347107); settings: Rh30 rhabdomyosarcoma viability, CellTiter-Glo luminescence, 48 h; series mostly up to 46 µM; also: nearly all actives have a fitted effect of over 75% in size
Procedure, shortened: (§2)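 Cells (500-1,000/well) in growth media were settled 5 h at 37 degrees C, then given compounds for 48 h. Viability was read as CellTiter-Glo luminescence. Primary runs used MIPE at 11 points (0.78 nM-46 µM) and NPC at 8 points (0.59 nM-46 µM); follow-ups used 11 points.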

[3] = qHTS of pediatric cancer cell lines to identify multiple opportunities for drug repurposing: Primary screen for Rh41 cells (AID 1347108); settings: Rh41 rhabdomyosarcoma viability, CellTiter-Glo luminescence, 48 h; series mostly up to 46 µM; also: nearly all actives have a fitted effect of over 70% in size; also: potency is read from the fitted curve at half-maximal effect
Procedure, shortened: as §1

[4] = qHTS of pediatric cancer cell lines to identify multiple opportunities for drug repurposing: Primary screen for control Hh wild type fibroblast cells (AID 1347106); settings: Hh wild-type fibroblast viability, CellTiter-Glo luminescence, 48 h; series mostly up to 46 µM; also: nearly all actives have a fitted effect of over 55% in size; also: potency is read from the fitted curve at half-maximal effect
Procedure, shortened: as §2

[5] = qHTS of pediatric cancer cell lines to identify multiple opportunities for drug repurposing: Confirmatory screen for A673 cells (AID 1347110); settings: A673 Ewing sarcoma cell viability; series mostly up to 45.9 µM;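 also: potency is read from the fitted curve at half-maximal effect; cells exposed to compound for 48 h before the viability read; nearly all actives have a fitted effect of over 65% in size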
Procedure, shortened: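 Concentration-response curves came straight from titrations: 11 points (0.78 nM to 46 µM) for MIPE and several concentrations (0.59 nM to 46 µM) for NPC in primary, 11 points in follow-up. Readout: ATP luminescence at 48 h.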

[6] = qHTS of pediatric cancer cell lines to identify multiple opportunities for drug repurposing: Confirmatory screen for SK-N-MC cells (AID 1347111); settings: SK-N-MC cell viability; series mostly up to 45.9 µM;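 also: potency is read from the fitted curve at half-maximal effect; cells exposed to compound for 48 h before the readout; nearly all actives have a fitted effect of over 70% in size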
Procedure, shortened: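 Metabolically active cells were quantified by ATP-dependent luminescence (CellTiter-Glo, 15 min at room temperature) following 48 h treatment. Cells had been plated at 500-1,000 per well and settled for 5 h beforehand.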

[7] = qHTS of pediatric cancer cell lines to identify multiple opportunities for drug repurposing: Confirmatory screen for NB1643 cells (AID 1347109); settings: NB1643 neuroblastoma cell viability; series mostly up to 45.9 µM; also: potency is read from the fitted curve at half-maximal effect; nearly all actives have a fitted effect of over 45% in size
Procedure, shortened: as §2

[8] = qHTS of pediatric cancer cell lines to identify multiple opportunities for drug repurposing: Confirmatory screen for LAN-5 cells (AID 1347113); settings: LAN-5 neuroblastoma cell viability; series mostly up to 45.9 µM; also: potency is read from the fitted curve at half-maximal effect; nearly all actives have a fitted effect of over 65% in size
Procedure, shortened: as §2

[9] = qHTS of pediatric cancer cell lines to identify multiple opportunities for drug repurposing: Confirmatory screen for DAOY cells (AID 1347114); settings: DAOY medulloblastoma cells viability, cytotoxicity qHTS; series mostly up to 45.9 µM; also: nearly all actives have a fitted effect of over 65% in size; also: potency is read from the fitted curve at half-maximal effect
Procedure, shortened: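 Viability measured as metabolically active cells via CellTiter-Glo luminescence following 48 hours of compound exposure, 11-point dilutions in confirmatory testing. 500-1,000 cells/well plated 5 hours before dosing; controls were DMSO and 2.3 µM bortezomib.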

[10] = qHTS of pediatric cancer cell lines to identify multiple opportunities for drug repurposing: Confirmatory screen for BT-12 cells (AID 1347112); settings: BT-12 rhabdoid tumor cells, viability; series mostly up to 45.9 µM; also: nearly all actives have a fitted effect of over 55% in size; also: potency is read from the fitted curve at half-maximal effect
Procedure, shortened: as §2

## NCCCCNCCCN
[1]
  Potency: inactive
[2]
  Potency: inactive
[3]
  Potency: 23.5 µM (active)

## O=C1NC(=O)C(c2ccccc2[N+](=O)[O-])=C1Nc1ccc(O)c(Cl)c1
[4]
  Potency: inactive
[2]
  Potency: inactive
[3]
  Potency: inactive

## O=c1c(O)c(-c2cc(O)c(O)c(O)c2)oc2cc(O)cc(O)c12
[4]
  Potency: inactive
[2]
  Potency: inactive

## Cc1cc(Cl)ccc1OCCCC(=O)NO
[1]
  Potency: 7.43 µM (active)
[3]
  Potency: 14.8 µM (active)

## CC(=O)O[C@H]1C(=O)[C@@]2(C)C([C@H](OC(=O)c3ccccc3)[C@]3(O)C[C@H](OC(=O)[C@H](O)[C@@H](NC(=O)c4ccccc4)c4ccccc4)C(C)=C1C3(C)C)[C@]1(OC(C)=O)CO[C@@H]1C[C@@H]2O (stereo not given in full)
[4]
  Potency: inactive
[3]
  Potency: 0.0042 µM (active)
[5]
  Potency: 0.0147 µM (active)
[6]
  Potency: 0.0117 µM (active)

## CCN(CC)C(=S)SSC(=S)N(CC)CC
[1]
  Potency: 0.0372 µM (active)
[4]
  Potency: 166 nM (active) and 111 nM (active) and 1.19 µM (active)
[3]
  Potency: 13.2 nM (active) and 70 nM (active)
[7]
  Potency: 8.27 µM (active)
[5]
  Potency: 0.522 µM (active)
[8]
  Potency: 0.147 µM (active)
[9]
  Potency: 9.27 µM (active)

## Nc1nc(N)c(N=O)c(OCC2CCCCC2)n1
[1]
  Potency: 11.8 µM (active)
[2]
  Potency: inactive

## OC(CN1CCN(c2cccc(Cl)c2)CC1)C(c1ccccc1)c1ccccc1 (stereo not given)
[4]
  Potency: inactive
[2]
  Potency: inactive
[3]
  Potency: inactive

## CN(C)CCc1c[nH]c2ccc(Cn3cncn3)cc12
[4]
  Potency: inactive
[2]
  Potency: inactive
[3]
  Potency: inactive

## Cc1cc(C2CCCCC2)n(O)c(=O)c1
[1]
  Potency: 13.3 µM (active) and 23.5 µM (active)
[7]
  Potency: 14.7 µM (active)
[5]
  Potency: 11.7 µM (active)
[6]
  Potency: 5.22 µM (active)
[8]
  Potency: 5.85 µM (active)

## Oc1ccc2ccccc2c1SSc1c(O)ccc2ccccc12
[4]
  Potency: 23.5 µM (active)

## C[C@@H](c1ncncc1F)[C@](O)(Cn1cncn1)c1ccc(F)cc1F
[4]
  Potency: inactive
[2]
  Potency: inactive

## C[Se]CCC(N)C(=O)O (stereo not given)
[1]
  Potency: inactive
[4]
  Potency: inactive
[3]
  Potency: inactive

## CCCCCCCCOc1ccccc1C(=O)Nc1ccc(C(=O)OCC[N+](C)(CC)CC)cc1
[1]
  Potency: inactive
[4]
  Potency: inactive
[3]
  Potency: inactive

## COc1cc(Nc2c(C#N)cnc3cc(OCCCN4CCN(C)CC4)c(OC)cc23)c(Cl)cc1Cl
[4]
  Potency: inactive

## Cc1cc(=O)c2c(O)c3c(O)cc(=O)c4c3c3c(cc(O)c1c23)C(C)(C)C=4O
[1]
  Potency: 920 nM (active) and 4.69 µM (active)
[4]
  Potency: inactive
[3]
  Potency: 18.7 µM (active)

## CN(C)C(=O)COC(=O)Cc1ccc(OC(=O)c2ccc(N=C(N)N)cc2)cc1
[1]
  Potency: inactive
[2]
  Potency: inactive
[3]
  Potency: inactive

## Nc1nc(Cl)nc2c1ncn2[C@H]1C[C@H](O)[C@@H](CO)O1
[1]
  Potency: 29.6 µM (active)
[4]
  Potency: inactive
[3]
  Potency: inactive
[7]
  Potency: 2.08 µM (active)
[5]
  Potency: 3.69 µM (active)
[6]
  Potency: 6.57 µM (active)
[10]
  Potency: inactive
[9]
  Potency: inactive

## COC(=O)C1=C(C)NC(C)=C(C(=O)OC(C)C)C1c1cccc2nonc12 (stereo not given)
[4]
  Potency: inactive
[2]
  Potency: inactive
[3]
  Potency: inactive

## CCN(CC)CCOc1ccc(Nc2ncc3cc(-c4c(Cl)cccc4Cl)c(=O)n(C)c3n2)cc1
[1]
  Potency: 0.187 µM (active)
[3]
  Potency: 1.87 µM (active)
[7]
  Potency: 9.27 µM (active)
[5]
  Potency: 0.185 µM (active)
[6]
  Potency: 0.293 µM (active)
[10]
  Potency: 11.7 µM (active)
[9]
  Potency: 1.65 µM (active)

## O=c1cc(N2CCOCC2)oc2c(-c3ccccc3)cccc12
[4]
  Potency: inactive

## Cc1c(C(=O)NN2CCCCC2)nn(-c2ccc(Cl)cc2Cl)c1-c1ccc(Cl)cc1
[4]
  Potency: inactive
[2]
  Potency: inactive
[3]
  Potency: inactive
[5]
  Potency: 20.8 µM (active)
[6]
  Potency: 7.37 µM (active)
[9]
  Potency: 23.3 µM (active)

## NC(=NCc1ccccc1)NC(=O)c1nc(Cl)c(N)nc1N
[4]
  Potency: inactive

## c1ccc2[nH]c(-c3cscn3)nc2c1
[4]
  Potency: inactive
[2]
  Potency: inactive
[3]
  Potency: inactive

## CN(C)C(=O)[C@H](O)[C@H](Cc1ccccc1)NC(=O)c1cc2cc(Cl)ccc2[nH]1
[4]
  Potency: inactive

## CC(=O)N1CCN(c2ccc(OC[C@H]3CO[C@](Cn4ccnc4)(c4ccc(Cl)cc4Cl)O3)cc2)CC1
[4]
  Potency: inactive

## Oc1ccc(-c2nc(-c3ccc(F)cc3)c(-c3ccncc3)[nH]2)cc1
[4]
  Potency: inactive
[3]
  Potency: 16.6 µM (active)
[7]
  Potency: 0.928 µM (active)
[5]
  Potency: 1.17 µM (active)
[6]
  Potency: 1.17 µM (active)
[10]
  Potency: 11.7 µM (active)
[8]
  Potency: 1.04 µM (active)
[9]
  Potency: inactive

## CC(C)c1nc(CN(C)C(=O)N[C@H](C(=O)N[C@@H](Cc2ccccc2)C[C@H](O)[C@H](Cc2ccccc2)NC(=O)OCc2cncs2)C(C)C)cs1
[4]
  Potency: inactive

## Cc1cccc(C#Cc2ccccc2)n1
[4]
  Potency: inactive

## CCc1nc(N)nc(N)c1-c1ccc(Cl)cc1
[4]
  Potency: inactive
[2]
  Potency: inactive
[3]
  Potency: inactive
[5]
  Potency: 0.329 µM (active)
[6]
  Potency: 1.31 µM (active)

## COc1cc2c(N3CCN(C(=O)Nc4ccc(OC(C)C)cc4)CC3)ncnc2cc1OCCCN1CCCCC1
[1]
  Potency: inactive
[2]
  Potency: inactive

## S=c1nc[nH]c2nc[nH]c12
[1]
  Potency: inactive
[4]
  Potency: inactive
[3]
  Potency: inactive

## CCCCc1ccc2nc(NC(=O)OC)[nH]c2c1
[2]
  Potency: inactive
[7]
  Potency: 0.657 µM (active)
[5]
  Potency: 0.329 µM (active)
[6]
  Potency: 0.329 µM (active)
[8]
  Potency: 8.27 µM (active)
[9]
  Potency: 0.185 µM (active)

## COC(=O)C1=C(C)NC(C)=C(C(=O)OCCCN2CCC(c3ccccc3)(c3ccccc3)CC2)C1c1cccc([N+](=O)[O-])c1 (stereo not given)
[4]
  Potency: inactive
[2]
  Potency: inactive
[3]
  Potency: inactive

## Cc1nc(Nc2ncc(C(=O)Nc3c(C)cccc3Cl)s2)cc(N2CCN(CCO)CC2)n1
[1]
  Potency: 0.0084 µM (active)
[2]
  Potency: inactive
[3]
  Potency: inactive
[5]
  Potency: 20.8 µM (active)
[10]
  Potency: 6.57 µM (active)
[9]
  Potency: 16.5 µM (active)

## CN(C)c1ccc2nc3ccc(=[N+](C)C)cc-3sc2c1
[1]
  Potency: 3.72 µM (active) and 2.11 µM (active)
[4]
  Potency: 11.9 µM (active)
[3]
  Potency: 5.9 µM (active) and 6.68 µM (active)
[7]
  Potency: 3.29 µM (active)
[5]
  Potency: 8.27 µM (active)
[6]
  Potency: 1.17 µM (active)
[10]
  Potency: 1.04 µM (active)
[8]
  Potency: 3.69 µM (active)
[9]
  Potency: 4.65 µM (active)
